From PubChem BioAssay
Inconclusive results are not listed. Active and inactive are the calls of the source.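 Rule for the calls, unless noted: active = efflux inhibition above 0.42, the validation set average plus 4 SD; inconclusive = no clear call, values can overlap the other calls; inactive = the rest.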

Tests used:
[1] = yeast TOR pathway RPL19A-GFP modulators, primary screen, cell-based, S. cerevisiae, multiplex flow cytometry (AID 1862; in the data active = percent of DMSO control GFP below about 86%;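 note: lower values mimic rapamycin by blocking the RPL19A rise seen in DMSO cells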); conditions: S. cerevisiae RPL19A-GFP strain, flow cytometry fluorescence, 3 h; at 10 µM; stronger effect = lower value
[2] = modulators of MEP2-GFP levels in yeast, primary screen, S. cerevisiae, multiplex flow cytometry (AID 1867;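 active = GFP response, as percent of the DMSO control, above the screen-wide mean plus 3 SD, about 139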;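 note: median GFP channel fluorescence of barcode-gated MEP2-GFP cells measured by flow cytometry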); conditions: S. cerevisiae MEP2-GFP strain, 3 h, at 10 µM, stronger effect = higher value, 100% means same as DMSO wells
[3] = modulators of CIT2-GFP expression in yeast, primary screen, S. cerevisiae, GFP fusion, multiplex flow cytometry (AID 1870;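 active = percent response above a set limit, the screen-wide mean plus 3 SD, cut at about 130% in these data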;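 note: barcoded CIT2-GFP strain pooled with four other GFP strains with rapamycin as positive control; median GFP fluorescence per well over plate mean of DMSO wells so 100% = DMSO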); conditions: 3 h, at 10 µM, stronger effect = higher value
[4] = modulators of LAP4-GFP expression in yeast, primary screen, S. cerevisiae, multiplex flow cytometry (AID 1873;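 active = GFP signal, as percent of the solvent control, above the screen mean plus 3 SD, about 149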); conditions: 3 h, at 10 µM, stronger effect = higher value
[5] = modulators of AGP1-GFP expression in yeast TOR pathway, primary screen, cell-based, multiplex flow cytometry, S. cerevisiae (AID 1887;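 active = GFP signal above the screen-wide mean plus 3 SD, that is over about 124.5% of the solvent control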;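 note: AGP1-GFP fusion strain of S. cerevisiae within a five-strain barcoded multiplex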); conditions: 3 h, at 10 µM, stronger effect = higher value
[6] = inhibitors of CD8+ T cell-vesicle binding, pilot screen, LFA-1/ICAM-1 modulator project, MLPCN validation set, flow cytometry (AID 2523;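 active = response below a set limit, under 55% cells CD8-positive and vesicle-bound, and CD8 cells' 90th-percentile brightness under 279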;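 for vesicle binding response: mean PE anti-B7-1 fluorescence of CD8+ cells relative to row control; 100% = QL9-loaded vesicles with DMSO vehicle in the same plate row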); conditions: 2C mouse CD8+ T cells, at 7 µM, stronger effect = lower value; double positive events: measured here: CD8+/vesicle+ event percentage
[7] = molecular target: Integrin beta-1 (Homo sapiens) + Integrin alpha-4 (Homo sapiens) (UniProt P13612+P05556); experiment: inhibition of HUTS-21 binding to VLA-4, pilot screen, VLA-4 allosteric modulator project, U937 cells, HUTS-21 mAb, flow cytometry, validation set (AID 2674;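 active = inhibition above 50%, about 3 SD of the validation set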;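 note: antibody binding induced by the VLA-4 ligand LDV present at three times its Kd; 0% = LDV ligand with antibody and no compound and 100% = antibody without LDV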); conditions: HUTS-21 LIBS mAb binding, at 6.7 µM, stronger effect = higher value, binding induced by LDV ligand
[8] = superoxide lowering in aged yeast cells, pilot screen, validation compound set (AID 2706;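 active = superoxide response below 65% of plate, a cut near 3 SD across the whole screen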;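 note: yeast exposed to compound for one week at 30 degrees C before staining; 100% = mean of all compound wells on the same plate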); conditions: S. cerevisiae aging, superoxide DHE fluorescence; at 10 µM; stronger effect = lower value
[9] = molecular target: Beta-adrenergic receptor kinase 1 (Homo sapiens) (UniProt P25098); experiment: GRK2 binders displacing RNA aptamer, biochemical, validation, human GRK2, bead flow cytometry (AID 488806;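 active = aptamer binding inhibition above 30%, about 3 SD of noise from non-fluorescent compounds; inactive = inhibition at or below 30%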); conditions: bead-bound GRK2, FAM-aptamer displacement, at 10 µM, stronger effect = higher value
[10] = molecular target: Beta-2 adrenergic receptor (Homo sapiens) (UniProt P07550); experiment: beta2AR agonists driving receptor internalization, pilot screen, cell-based, FAP fluorogen, flow cytometry, validation set (AID 504459;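 active = percent response above 42, roughly 3 SD of non-fluorescent test compounds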;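 note: agonist-driven loss of surface beta2AR via internalization measured by FAP dye flow cytometry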); conditions: Am2.2-beta2AR cells, FAP surface receptor flow cytometry; at 10 µM; stronger effect = higher value
[11] = molecular target: AP-2 complex subunit beta (Homo sapiens) (UniProt P63010); experiment: inhibitors of arrestin peptide binding to AP2, pilot screen, biochemical, validation set, GST-AP2 beads, flow cytometry (AID 504541;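 active = inhibition above 54%, about 3 SD of non-fluorescent compounds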;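 note: AP2 carries R879A mutation and is captured from E. coli lysate; bead-bound FITC arrestin peptide fluorescence measuring arrestin peptide binding to AP2; 0% = DMSO wells and 100% = excess unlabeled arrestin peptide control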); conditions: FITC arrestin peptide, at 10 µM, stronger effect = higher value, AP2 beta2 appendage fragment, R879A mutant
[12] = yeast V-ATPase proton transport modulators, S. cerevisiae, pHLuorin, HTS validation (AID 504600; in the data active = response above about 15%;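 note: plate controls were DMSO for no effect and reference compound for full effect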); conditions: S. cerevisiae pHLuorin cytosolic pH, at 10 µM, stronger effect = higher value
[13] = test system: anti-desmoglein-3 scFv antibody binding to human DSG3; experiment: inhibitors of anti-DSG3 scFv binding to DSG3, pilot screen, biochemical, validation compound set, bead-based, flow cytometry (AID 588368;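 active = binding below the plate cutoff, the plate median minus 3 SD, with a reading above zero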;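 note: signal is the median channel fluorescence of bead-bound GFP antibody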); conditions: Protein G beads, DSG3-Fc, scFv-GFP binding, at 10 µM, stronger effect = lower value
[14] = inhibitors of fungal efflux pumps CDR1, CDR2, MDR1, pilot screen, validation compound set, multiplex, phenotypic (AID 588506);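 note: Nile Red retained in cells so higher fluorescence means more efflux inhibition; 0 = negative control wells and 1 = enniatin B 25 µM full block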; conditions: S. cerevisiae pump-expressing triplex, Nile Red efflux flow cytometry; at 10 µM; stronger effect = higher value; the pumps come from Candida albicans
[15] = molecular target: ATP-binding cassette sub-family B member 6 (Homo sapiens) (UniProt Q9NP58); experiment: ABCB6 transporter inhibitors, pilot screen, K562-ABCB6 cells, flow cytometry, validation set (AID 588550;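 active = inhibition above the screen-wide mean plus 3 SD, about 51%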;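 note: 0% = DMSO wells and 100% = benzethonium chloride 70 µM positive control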); conditions: K562-ABCB6 porphyrin accumulation, 1 h, at 10 µM, stronger effect = higher value
[16] = promoters of myeloid differentiation in arrested cells, primary screen, cell-based, GFP/MAC1 double positive, flow cytometry, validation set (AID 588685;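 active = differentiation response of at least 50%, scaled between solvent and reference control, from cells with both markers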;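 note: compound exposure lasts four days before antibody staining and flow analysis; 0% = DMSO wells and 100% = 5 µM fulvestrant positive control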); conditions: ER-HoxA9 marrow cells, stronger effect = higher value, normalized: vehicle 0, fulvestrant 100

Beta-2 adrenergic receptor (Homo sapiens), sequence (P07550 whole entry, looked up): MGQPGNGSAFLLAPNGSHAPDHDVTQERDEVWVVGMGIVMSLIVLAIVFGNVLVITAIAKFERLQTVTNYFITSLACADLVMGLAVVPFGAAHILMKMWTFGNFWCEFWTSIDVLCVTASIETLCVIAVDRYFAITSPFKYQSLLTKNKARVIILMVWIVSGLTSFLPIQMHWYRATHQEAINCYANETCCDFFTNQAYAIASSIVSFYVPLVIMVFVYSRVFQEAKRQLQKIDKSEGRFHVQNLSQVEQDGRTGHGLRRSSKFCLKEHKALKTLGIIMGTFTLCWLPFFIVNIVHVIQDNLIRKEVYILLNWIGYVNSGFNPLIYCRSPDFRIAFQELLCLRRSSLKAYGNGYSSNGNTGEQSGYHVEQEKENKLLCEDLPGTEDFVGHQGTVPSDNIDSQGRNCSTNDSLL
ATP-binding cassette sub-family B member 6 (Homo sapiens), sequence (Q9NP58 whole entry, looked up): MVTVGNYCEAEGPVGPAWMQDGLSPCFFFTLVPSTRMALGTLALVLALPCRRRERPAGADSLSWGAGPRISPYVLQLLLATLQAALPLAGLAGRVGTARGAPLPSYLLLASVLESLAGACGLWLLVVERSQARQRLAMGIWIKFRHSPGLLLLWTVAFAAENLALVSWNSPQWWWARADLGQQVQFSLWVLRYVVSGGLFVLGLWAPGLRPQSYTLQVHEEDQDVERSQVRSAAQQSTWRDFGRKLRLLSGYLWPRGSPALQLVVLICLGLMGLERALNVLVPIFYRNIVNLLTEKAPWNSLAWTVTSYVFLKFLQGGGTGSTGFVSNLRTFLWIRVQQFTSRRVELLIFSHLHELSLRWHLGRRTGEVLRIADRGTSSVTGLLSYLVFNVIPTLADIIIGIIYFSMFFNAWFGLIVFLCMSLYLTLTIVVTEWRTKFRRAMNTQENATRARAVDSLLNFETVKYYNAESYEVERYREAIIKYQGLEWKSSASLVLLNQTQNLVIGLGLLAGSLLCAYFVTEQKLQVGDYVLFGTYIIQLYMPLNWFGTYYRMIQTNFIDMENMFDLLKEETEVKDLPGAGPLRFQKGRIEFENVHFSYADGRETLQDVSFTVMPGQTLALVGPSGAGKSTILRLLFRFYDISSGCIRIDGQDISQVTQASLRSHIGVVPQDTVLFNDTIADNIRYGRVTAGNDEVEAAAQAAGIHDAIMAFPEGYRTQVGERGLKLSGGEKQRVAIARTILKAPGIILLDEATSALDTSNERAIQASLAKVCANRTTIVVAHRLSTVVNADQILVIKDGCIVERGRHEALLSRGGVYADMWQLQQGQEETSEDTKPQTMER
AP-2 complex subunit beta (Homo sapiens), sequence (P63010 whole entry, looked up, the tested form may be a part, one chain of several): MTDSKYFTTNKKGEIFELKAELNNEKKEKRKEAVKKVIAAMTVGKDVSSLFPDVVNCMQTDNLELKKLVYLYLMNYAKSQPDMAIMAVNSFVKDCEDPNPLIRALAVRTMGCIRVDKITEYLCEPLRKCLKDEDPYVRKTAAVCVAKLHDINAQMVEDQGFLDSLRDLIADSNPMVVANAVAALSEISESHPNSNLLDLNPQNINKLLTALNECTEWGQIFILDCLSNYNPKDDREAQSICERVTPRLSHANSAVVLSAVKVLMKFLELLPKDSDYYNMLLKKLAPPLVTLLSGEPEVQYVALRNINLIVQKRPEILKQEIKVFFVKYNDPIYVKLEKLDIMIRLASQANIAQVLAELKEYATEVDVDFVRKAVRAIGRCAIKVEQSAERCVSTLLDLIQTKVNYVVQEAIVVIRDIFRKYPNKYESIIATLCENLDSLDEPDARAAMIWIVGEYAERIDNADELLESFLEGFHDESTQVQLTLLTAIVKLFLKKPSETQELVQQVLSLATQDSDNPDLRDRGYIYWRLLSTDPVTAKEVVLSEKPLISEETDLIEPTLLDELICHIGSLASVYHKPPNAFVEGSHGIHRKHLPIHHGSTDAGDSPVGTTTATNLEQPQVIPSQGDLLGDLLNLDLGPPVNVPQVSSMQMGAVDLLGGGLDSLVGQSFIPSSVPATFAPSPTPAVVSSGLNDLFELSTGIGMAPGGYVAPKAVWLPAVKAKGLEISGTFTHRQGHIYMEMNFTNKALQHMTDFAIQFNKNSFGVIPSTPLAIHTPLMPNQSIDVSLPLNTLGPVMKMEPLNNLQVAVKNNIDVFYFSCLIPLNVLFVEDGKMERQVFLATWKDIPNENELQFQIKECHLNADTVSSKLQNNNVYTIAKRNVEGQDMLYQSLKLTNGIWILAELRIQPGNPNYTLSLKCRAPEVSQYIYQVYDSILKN
Integrin beta-1 (Homo sapiens) + Integrin alpha-4 (Homo sapiens), sequence (P05556 whole entry, looked up): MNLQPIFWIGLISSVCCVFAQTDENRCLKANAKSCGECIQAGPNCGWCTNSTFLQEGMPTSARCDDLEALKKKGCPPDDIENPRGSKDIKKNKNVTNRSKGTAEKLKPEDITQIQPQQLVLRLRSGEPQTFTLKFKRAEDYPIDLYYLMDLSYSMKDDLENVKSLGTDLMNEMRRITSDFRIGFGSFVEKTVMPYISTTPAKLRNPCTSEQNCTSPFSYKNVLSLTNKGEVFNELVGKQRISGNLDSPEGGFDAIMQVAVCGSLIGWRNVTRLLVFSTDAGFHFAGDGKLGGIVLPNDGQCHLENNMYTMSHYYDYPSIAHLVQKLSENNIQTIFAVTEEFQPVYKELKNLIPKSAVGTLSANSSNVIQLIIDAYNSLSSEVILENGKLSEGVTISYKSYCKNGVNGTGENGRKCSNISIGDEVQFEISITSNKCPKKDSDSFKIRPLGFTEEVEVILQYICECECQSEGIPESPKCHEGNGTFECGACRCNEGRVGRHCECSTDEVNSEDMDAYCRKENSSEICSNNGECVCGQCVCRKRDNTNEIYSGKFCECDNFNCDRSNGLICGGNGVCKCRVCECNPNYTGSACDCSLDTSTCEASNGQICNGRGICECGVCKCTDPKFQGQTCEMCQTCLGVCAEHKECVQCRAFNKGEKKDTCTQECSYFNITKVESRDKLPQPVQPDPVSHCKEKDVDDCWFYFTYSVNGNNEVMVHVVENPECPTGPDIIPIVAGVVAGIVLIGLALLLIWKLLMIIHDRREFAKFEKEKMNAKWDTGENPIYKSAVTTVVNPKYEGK
Integrin beta-1 (Homo sapiens) + Integrin alpha-4 (Homo sapiens), sequence (P13612 whole entry, looked up): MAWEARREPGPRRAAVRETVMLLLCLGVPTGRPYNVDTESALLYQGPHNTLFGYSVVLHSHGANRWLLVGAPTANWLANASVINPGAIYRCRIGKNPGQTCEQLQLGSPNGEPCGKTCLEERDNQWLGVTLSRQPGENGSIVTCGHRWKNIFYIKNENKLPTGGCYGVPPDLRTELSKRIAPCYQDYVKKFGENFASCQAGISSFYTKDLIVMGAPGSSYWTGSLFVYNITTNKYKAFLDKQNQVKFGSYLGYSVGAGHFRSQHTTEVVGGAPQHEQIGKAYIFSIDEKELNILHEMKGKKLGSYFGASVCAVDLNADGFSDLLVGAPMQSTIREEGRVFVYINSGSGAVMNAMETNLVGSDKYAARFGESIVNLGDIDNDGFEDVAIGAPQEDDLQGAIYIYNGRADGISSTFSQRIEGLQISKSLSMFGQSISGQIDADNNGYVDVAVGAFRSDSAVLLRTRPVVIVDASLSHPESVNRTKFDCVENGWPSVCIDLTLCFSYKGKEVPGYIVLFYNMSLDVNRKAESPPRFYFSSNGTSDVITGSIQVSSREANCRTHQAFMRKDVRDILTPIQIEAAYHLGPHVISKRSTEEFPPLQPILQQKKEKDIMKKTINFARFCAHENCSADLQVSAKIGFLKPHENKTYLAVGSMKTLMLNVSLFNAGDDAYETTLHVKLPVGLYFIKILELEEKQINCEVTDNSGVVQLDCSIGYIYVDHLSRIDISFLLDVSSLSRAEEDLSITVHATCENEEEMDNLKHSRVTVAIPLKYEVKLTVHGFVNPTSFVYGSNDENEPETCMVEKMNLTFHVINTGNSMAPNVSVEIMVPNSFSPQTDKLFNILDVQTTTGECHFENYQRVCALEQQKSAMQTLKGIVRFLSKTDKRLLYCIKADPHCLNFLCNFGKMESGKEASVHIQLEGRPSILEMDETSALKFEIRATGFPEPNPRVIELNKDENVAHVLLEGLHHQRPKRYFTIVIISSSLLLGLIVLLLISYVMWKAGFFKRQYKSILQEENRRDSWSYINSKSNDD
Beta-adrenergic receptor kinase 1 (Homo sapiens), sequence (P25098 whole entry, looked up): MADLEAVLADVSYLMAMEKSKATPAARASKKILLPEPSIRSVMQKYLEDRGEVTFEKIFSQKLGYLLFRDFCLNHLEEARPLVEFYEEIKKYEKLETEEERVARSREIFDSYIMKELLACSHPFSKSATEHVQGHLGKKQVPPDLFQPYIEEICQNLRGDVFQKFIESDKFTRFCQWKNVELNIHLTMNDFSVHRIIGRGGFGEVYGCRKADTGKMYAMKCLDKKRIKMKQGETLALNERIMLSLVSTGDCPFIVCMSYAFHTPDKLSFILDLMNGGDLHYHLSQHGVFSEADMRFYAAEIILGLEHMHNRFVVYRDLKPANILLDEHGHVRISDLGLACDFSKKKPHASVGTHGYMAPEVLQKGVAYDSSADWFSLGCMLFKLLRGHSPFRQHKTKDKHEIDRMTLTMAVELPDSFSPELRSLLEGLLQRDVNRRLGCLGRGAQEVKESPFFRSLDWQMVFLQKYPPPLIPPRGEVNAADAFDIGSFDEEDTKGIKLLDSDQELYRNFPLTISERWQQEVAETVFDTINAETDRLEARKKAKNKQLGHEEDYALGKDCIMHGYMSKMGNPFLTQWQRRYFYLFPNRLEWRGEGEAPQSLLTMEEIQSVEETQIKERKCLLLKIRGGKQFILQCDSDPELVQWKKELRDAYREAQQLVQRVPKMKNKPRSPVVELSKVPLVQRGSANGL

## COc1ccc(Cc2noc(CN(C)CCN3CCc4ccccc4C3)n2)cc1OC
[1]
  percent of DMSO control GFP: 103% (inactive)
[2]
  GFP response vs DMSO: 105% (inactive)
[3]
  percent response of DMSO control: 109% (inactive)
[4]
  GFP response vs DMSO: 91.4% (inactive)
[5]
  GFP response, % of DMSO: 103% (inactive)
[6]
  double positive events: 65.2%
  vesicle binding response: 232% (inactive)
[7]
  inhibition: -8.75% (inactive)
[8]
  superoxide response (% of plate): 95% (inactive)
[9]
  aptamer binding inhibition: 6% (inactive)
[10]
  response: -6.59% (inactive)
[11]
  inhibition: -8.41% (inactive)
[12]
  response: 0.56% (inactive)
[13]
  binding (% of control): 104% (inactive)
[14]
  efflux inhibition (fraction of control): -0.1 (inactive)
[15]
  inhibition: -12% (inactive)
[16]
  differentiation response: 5.13% (inactive)

## CN1/C(=C\C=Nc2ccccc2)C(C)(C)c2ccccc21
[1]
  percent of DMSO control GFP: 102% (inactive)
[2]
  GFP response vs DMSO: 102% (inactive)
[3]
  percent response of DMSO control: 98.3% (inactive)
[4]
  GFP response vs DMSO: 103% (inactive)
[5]
  GFP response, % of DMSO: 113% (inactive)
[6]
  double positive events: 61.9%
  vesicle binding response: 196% (inactive)
[8]
  superoxide response (% of plate): 101% (inactive)
[9]
  aptamer binding inhibition: -1% (inactive)
[10]
  response: -50.9% (inactive)
[11]
  inhibition: 11.8% (inactive)
[12]
  response: 0.09% (inactive)
[13]
  binding (% of control): 116% (inactive)
[14]
  efflux inhibition (fraction of control): 0 (inactive)
[16]
  differentiation response: 2.89% (inactive)

## O=Cc1ccc(O)c(O)c1
[1]
  percent of DMSO control GFP: 106% (inactive)
[2]
  GFP response vs DMSO: 99.7% (inactive)
[3]
  percent response of DMSO control: 107% (inactive)
[4]
  GFP response vs DMSO: 98% (inactive)
[5]
  GFP response, % of DMSO: 108% (inactive)
[6]
  double positive events: 65.7%
  vesicle binding response: 145% (inactive)
[7]
  inhibition: 8.29% (inactive)
[8]
  superoxide response (% of plate): 99.7% (inactive)
[9]
  aptamer binding inhibition: 6% (inactive)
[10]
  response: 0.09% (inactive)
[11]
  inhibition: 6.09% (inactive)
[12]
  response: -5.24% (inactive)
[13]
  binding (% of control): 105% (inactive)
[14]
  efflux inhibition (fraction of control): -0.11 (inactive)
[15]
  inhibition: 21% (inactive)
[16]
  differentiation response: -4.57% (inactive)

## O=C(O)C1[C@H]2C(=O)N(C3CCCC3)C[C@]23C=C[C@H]1O3 (some centres not stated)
[1]
  percent of DMSO control GFP: 99.5% (inactive)
[2]
  GFP response vs DMSO: 104% (inactive)
[3]
  percent response of DMSO control: 101% (inactive)
[4]
  GFP response vs DMSO: 121% (inactive)
[5]
  GFP response, % of DMSO: 113% (inactive)
[6]
  double positive events: 57.9%
  vesicle binding response: 153% (inactive)
[7]
  inhibition: 11.7% (inactive)
[8]
  superoxide response (% of plate): 88% (inactive)
[9]
  aptamer binding inhibition: -2% (inactive)
[10]
  response: -17.8% (inactive)
[11]
  inhibition: -2.45% (inactive)
[12]
  response: -1.21% (inactive)
[13]
  binding (% of control): 101% (inactive)
[14]
  efflux inhibition (fraction of control): 0.04 (inactive)
[15]
  inhibition: 1% (inactive)
[16]
  differentiation response: -6.96% (inactive)

## Clc1cc(-c2ccc(/C=N/n3cnnc3)o2)ccc1Br
[1]
  percent of DMSO control GFP: 100% (inactive)
[2]
  GFP response vs DMSO: 103% (inactive)
[3]
  percent response of DMSO control: 102% (inactive)
[4]
  GFP response vs DMSO: 114% (inactive)
[5]
  GFP response, % of DMSO: 99.9% (inactive)
[6]
  double positive events: 56.6%
  vesicle binding response: 130% (inactive)
[7]
  inhibition: -3.77% (inactive)
[8]
  superoxide response (% of plate): 97% (inactive)
[9]
  aptamer binding inhibition: -5% (inactive)
[10]
  response: -6.37% (inactive)
[11]
  inhibition: 0.75% (inactive)
[12]
  response: 3.36% (inactive)
[13]
  binding (% of control): 98.8% (inactive)
[14]
  efflux inhibition (fraction of control): -0.36 (inactive)
[15]
  inhibition: -9% (inactive)
[16]
  differentiation response: -4.57% (inactive)

## OCCN1CCN(CCCN2c3ccccc3Sc3ccc(C(F)(F)F)cc32)CC1
[1]
  percent of DMSO control GFP: 104% (inactive)
[2]
  GFP response vs DMSO: 104% (inactive)
[3]
  percent response of DMSO control: 92.5% (inactive)
[4]
  GFP response vs DMSO: 101% (inactive)
[5]
  GFP response, % of DMSO: 115% (inactive)
[6]
  double positive events: 62.1%
  vesicle binding response: 176% (inactive)
[7]
  inhibition: 70.4% (active)
[8]
  superoxide response (% of plate): 90.7% (inactive)
[9]
  aptamer binding inhibition: -4% (inactive)
[10]
  response: 26.4% (inactive)
[11]
  inhibition: 13.1% (inactive)
[12]
  response: 0.87% (inactive)
[13]
  binding (% of control): 111% (inactive)
[14]
  efflux inhibition (fraction of control): -0.04 (inactive)
[15]
  inhibition: 11% (inactive)
[16]
  differentiation response: 0.92% (inactive)

## O=C(Nc1cccc(Oc2c(F)c(F)c(F)c(F)c2F)c1)N1C[C@@H]2C[C@@H](C1)c1cccc(=O)n1C2
[1]
  percent of DMSO control GFP: 100% (inactive)
[2]
  GFP response vs DMSO: 101% (inactive)
[3]
  percent response of DMSO control: 101% (inactive)
[4]
  GFP response vs DMSO: 98% (inactive)
[5]
  GFP response, % of DMSO: 101% (inactive)
[6]
  double positive events: 63.7%
  vesicle binding response: 215% (inactive)
[7]
  inhibition: 15.1% (inactive)
[8]
  superoxide response (% of plate): 104% (inactive)
[9]
  aptamer binding inhibition: 2% (inactive)
[10]
  response: -14.9% (inactive)
[11]
  inhibition: -6.11% (inactive)
[12]
  response: 0.72% (inactive)
[13]
  binding (% of control): 88% (inactive)
[14]
  efflux inhibition (fraction of control): -0.35 (inactive)
[15]
  inhibition: -6% (inactive)
[16]
  differentiation response: 7.09% (inactive)
